In the supplement of paper PMC12350171:
Where a name gives a salt, the structure may show the parent alone.

What was measured:
Conditions in all cases: 20 µM
[1] = test system: Haemophilus parainfluenzae; test: growth AUC normalised to DMSO control (fraction of control); higher = less growth inhibition, active = hit call of the paper
Procedure, shortened: (§1)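 Pathogens passaged twice anaerobically were inoculated at a starting OD578 of 0.01 into pre-reduced mGAM plates with drug at 20 μM and 1% DMSO, sealed with breathable membranes. Haemophilus parainfluenzae medium was supplemented with hemin and NAD. OD578 was read hourly for 24 h, with three biological replicates. Growth-curve AUC was computed by the trapezoidal rule up to the exponential-to-stationary transition and normalised to DMSO controls on the same plate.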

[2] = test system: Salmonella enterica typhimurium; test: as above
Procedure, shortened: as §1

Shigella flexneri = test: as above
Procedure, shortened: as §1

Vibrio cholerae = test: as above
Procedure, shortened: as §1

[3] = test system: Yersinia pseudotuberculosis; test: as above
Procedure, shortened: as §1

P. vulgatus RND KO = test: growth AUC normalised to DMSO control (median) (fraction of control); higher = less growth inhibition, active = hit call of the paper
Procedure, shortened: (§2)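 Anaerobic growth was tracked hourly at OD578 for 24 h in 96-well plates of mGAM seeded at OD578 0.01 with each approved-drug library compound at 20 μM and 1% DMSO. Strains had first been passaged twice overnight without oxygen. Three biological replicates were run. The reported median is the area under the curve, calculated by the trapezoidal rule on curves truncated at entry into stationary phase and normalised to vehicle wells on the same plate.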

P. vulgatus WT = test: as above
Procedure, shortened: as §2

[4] = test system: S. enterica typhimurium WT; test: as above
Procedure, shortened: as §2

[5] = test system: S. enterica typhimurium tolC KO; test: as above
Procedure, shortened: as §2

Measured: growth AUC normalised to DMSO control
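For growth AUC normalised to DMSO control (median) in this document: active when median AUC fell below 0.1.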

NC(=O)CN1CCCC1=O [Piracetam]
inactive: [1] 0.975 | [2] 0.991 | Shigella flexneri 0.957 | Vibrio cholerae 0.992 | [3] 0.993 | P. vulgatus RND KO 0.989 | P. vulgatus WT 0.982 | [4] 0.984 | [5] 0.996

O=c1[nH]c2ccccc2n1C1CCN(CCCC(c2ccc(F)cc2)c2ccc(F)cc2)CC1 [Pimozide]
inactive: [1] 0.788 | [2] 0.998 | Shigella flexneri 1 | Vibrio cholerae 1.07 | [3] 1.02 | P. vulgatus RND KO 1.14 | P. vulgatus WT 1 | [4] 0.998 | [5] 0.971

CN(C)C(=O)Oc1cccc([N+](C)(C)C)c1 [Neostigmine bromide]
inactive: [1] 1 | [2] 1 | Shigella flexneri 0.994 | Vibrio cholerae 1.01 | [3] 0.916 | P. vulgatus RND KO 1 | P. vulgatus WT 0.997 | [4] 1 | [5] 1.01

O=C1CC[C@@]2(O)[C@H]3Cc4ccc(O)c5c4[C@@]2(CCN3CC2CC2)[C@H]1O5 [Naltrexone hydrochloride dihydrate]
inactive: [1] 0.995 | [2] 1 | Shigella flexneri 0.992 | Vibrio cholerae 1 | [3] 1.01 | P. vulgatus RND KO 0.994 | P. vulgatus WT 1.02 | [4] 0.993 | [5] 0.998

CCN(C)C(=O)Oc1cccc([C@H](C)N(C)C)c1 [Rivastigmine]
inactive: [1] 1.13 | [2] 1.04 | Shigella flexneri 1.02 | Vibrio cholerae 1.11 | [3] 1.04 | P. vulgatus RND KO 1.01 | P. vulgatus WT 1.03 | [4] 1.01 | [5] 1.02

C[CH2][Hg][S]c1ccccc1C(=O)[O-].[Na+] [Thimerosal]
active: [2] 0.932 | Shigella flexneri 0.828 | P. vulgatus RND KO 0.0191
inactive: [1] 1.2 | Vibrio cholerae 0.935 | [3] 1 | P. vulgatus WT 0.341 | [4] 0.91 | [5] 0.956

C=C1C[C@@H]2[C@H](CC[C@]3(C)C(=O)CC[C@@H]23)[C@@]2(C)C=CC(=O)C=C12 [Exemestane]
inactive: [1] 0.967 | [2] 0.985 | Shigella flexneri 0.953 | Vibrio cholerae 0.964 | [3] 1 | P. vulgatus RND KO 0.978 | P. vulgatus WT 0.969 | [4] 0.996 | [5] 0.935

CC(=O)[C@H]1CC[C@H]2[C@@H]3CC[C@H]4C[C@H](O)CC[C@]4(C)[C@H]3C(=O)C[C@]12C [Alfaxalone]
inactive: [1] 1 | [2] 0.999 | Shigella flexneri 0.973 | Vibrio cholerae 0.964 | [3] 1.01 | P. vulgatus RND KO 0.996 | P. vulgatus WT 0.996 | [4] 1 | [5] 0.911

CN1[C@@H]2C[C@@H](OC(=O)[C@H](CO)c3ccccc3)C[C@H]1[C@@H]1O[C@@H]12 [Scopolamine hydrochloride]
inactive: [1] 1.06 | [2] 1.03 | Shigella flexneri 1.06 | Vibrio cholerae 1.06 | [3] 1.03 | P. vulgatus RND KO 1.03 | P. vulgatus WT 1.05 | [4] 1 | [5] 1.01

CCn1cc(C(=O)O)c(=O)c2cc3c(cc21)OCO3 [Oxolinic acid]
active: [1] 0.0639 | [2] 0.0132 | Shigella flexneri 0.0542 | Vibrio cholerae 0.0353 | [3] 0.0367 | [4] 0.0291 | [5] 0.0105
inactive: P. vulgatus RND KO 0.951 | P. vulgatus WT 0.922

C[C@@H]1CN([C@H]2CC[C@](C#N)(c3ccc(F)cc3)CC2)CC[C@]1(C(=O)O)c1ccccc1 [Levocabastine hydrochloride]
active: Vibrio cholerae 0.239
inactive: [1] 1.02 | [2] 1 | Shigella flexneri 1.02 | [3] 0.997 | P. vulgatus RND KO 0.989 | P. vulgatus WT 1.05 | [4] 0.997 | [5] 1.01

C[C@@H]1CC[C@H]2[C@@H](C)C(=O)O[C@@H]3O[C@@]4(C)CC[C@@H]1[C@]32OO4 [Artemisinin]
inactive: [1] 0.986 | [2] 0.988 | Shigella flexneri 1.01 | Vibrio cholerae 0.987 | [3] 0.957 | P. vulgatus RND KO 1.02 | P. vulgatus WT 1.04 | [4] 0.996 | [5] 0.998

O=[N+]([O-])O[C@H]1CO[C@H]2[C@@H]1OC[C@H]2O[N+](=O)[O-] [Isosorbide dinitrate]
inactive: [1] 1.07 | [2] 1.03 | Shigella flexneri 1.02 | Vibrio cholerae 1.09 | [3] 1.01 | P. vulgatus RND KO 0.94 | P. vulgatus WT 0.94 | [4] 0.996 | [5] 1.01

C[C@]12CC[C@H](O)C[C@H]1CC[C@@H]1[C@@H]2CC[C@]2(C)[C@@H](C3=CC(=O)OC3)CC[C@]12O [Digitoxigenin]
inactive: [1] 1 | [2] 1 | Shigella flexneri 0.981 | Vibrio cholerae 0.973 | [3] 0.995 | P. vulgatus RND KO 0.989 | P. vulgatus WT 0.968 | [4] 0.995 | [5] 1

C=C1CC[C@@]2(O)[C@H]3Cc4ccc(O)c5c4[C@@]2(CCN3CC2CC2)[C@H]1O5 [Nalmefene hydrochloride]
inactive: [1] 0.969 | [2] 1.01 | Shigella flexneri 1.03 | Vibrio cholerae 1.02 | [3] 1.03 | P. vulgatus RND KO 1 | P. vulgatus WT 1.03 | [4] 1 | [5] 1.01

COc1cc2c(c(OC)c1OC)-c1ccc(OC)c(=O)cc1[C@@H](NC(C)=O)CC2 [Colchicine]
inactive: [1] 0.981 | [2] 0.988 | Shigella flexneri 0.964 | Vibrio cholerae 0.98 | [3] 0.977 | P. vulgatus RND KO 0.988 | P. vulgatus WT 0.986 | [4] 1 | [5] 1.01

OC(c1ccccc1)(c1ccccc1)C1CCNCC1 [Azacyclonol]
inactive: [1] 0.982 | [2] 0.999 | Shigella flexneri 0.988 | Vibrio cholerae 0.967 | [3] 1 | P. vulgatus RND KO 1 | P. vulgatus WT 1.03 | [4] 1.01 | [5] 0.99

C[C@]12CC[C@H](O)CC1=CC[C@@H]1[C@@H]2CC[C@]2(C)C(=O)CC[C@@H]12 [Prasterone]
inactive: P. vulgatus RND KO 0.995 | P. vulgatus WT 0.994 | [4] 1.01 | [5] 0.942

CC(C)C[C@H](CN)CC(=O)O [Pregabalin]
inactive: P. vulgatus RND KO 0.971 | P. vulgatus WT 0.976 | [4] 0.991 | [5] 0.989

CCN(C(C)=O)c1cccc(-c2ccnc3c(C#N)cnn23)c1 [Zaleplon]
inactive: [1] 0.975 | [2] 0.978 | Shigella flexneri 0.954 | Vibrio cholerae 0.97 | [3] 1 | P. vulgatus RND KO 1 | P. vulgatus WT 1 | [4] 1 | [5] 0.992

COC[C@@H](NC(C)=O)C(=O)NCc1ccccc1 [Lacosamide]
inactive: P. vulgatus RND KO 0.998 | P. vulgatus WT 1 | [4] 0.987 | [5] 1

C=CC[C@]1(O)CC[C@H]2[C@@H]3CCC4=CCCC[C@@H]4[C@H]3CC[C@@]21C [Allylestrenol]
inactive: P. vulgatus RND KO 0.959 | P. vulgatus WT 0.925 | [4] 1.02 | [5] 1.01

CC[C@@]1([C@@H]2O[C@@H]([C@H]3O[C@@](O)(CO)[C@H](C)C[C@@H]3C)C[C@@H]2C)CC[C@H]([C@]2(C)CC[C@]3(C[C@H](O)[C@@H](C)[C@@H]([C@@H](C)[C@@H](OC)[C@H](C)C(=O)O)O3)O2)O1 [Monensin sodium salt]
inactive: P. vulgatus RND KO 0.261 | P. vulgatus WT 0.305 | [4] 1 | [5] 0.856

Nc1ccncc1 [Dalfampridine]
inactive: P. vulgatus RND KO 1 | P. vulgatus WT 1.03 | [4] 1.02 | [5] 0.995

C#C[C@]1(O)C=C[C@H]2[C@@H]3CCC4=CC(=O)CC[C@@H]4[C@H]3CC[C@@]21CC [Gestodene]
inactive: P. vulgatus RND KO 0.978 | P. vulgatus WT 0.978 | [4] 0.997 | [5] 0.995

CCCCCC[C@H]1C(=O)O[C@H](C)[C@H](NC(=O)c2cccc(NC=O)c2O)C(=O)O[C@@H](C)[C@@H]1OC(=O)CC(C)C [Antimycin A]
inactive: P. vulgatus RND KO 1.03 | P. vulgatus WT 1.05 | [4] 1.01 | [5] 1.01
